Reference: the supplement of paper PMC12494721
Structures can show the parent of a compound that is named as a salt. A number with no mark means an inactive call.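 The calls were made as follows: for the amine columns active = adjusted P below 0.05 in both replicates with a change the same way and a mean fold change under 0.8 or over 1.25; inactive = the rest.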

system: Ruminococcus gnavus DSM 108212; experiment: fold change of Tryptamine concentration vs plate DMSO controls (fold change (ratio)); higher = more amine produced, active = hit call of the paper (significant change in both replicates, either direction); details: incubation time: 27 h, anaerobic, 37 °C
Method in brief: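 Amines were quantified by LC–triple-quadrupole MS in dynamic MRM mode against external calibration curves, with drift correction within each batch. The samples were whole anaerobic mGAM cultures of four gut bacterial strains, grown for 27 h at 37 °C in 80 µL wells and extracted with cold acetonitrile/methanol with 0.1% formic acid, then centrifuged. Values are reported as fold change over DMSO controls on the same plate. The mean of 2 biological replicates is given.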

| SMILES | fold change of Tryptamine concentration |
| --- | --- |
| Oc1c(Cl)cc(Cl)cc1Sc1cc(Cl)cc(Cl)c1O [Bithionol] (20 µM) | 0.101 (active) |
| CO[C@@]1(NC(=O)C2SC(=C(C(N)=O)C(=O)O)S2)C(=O)N2C(C(=O)O)=C(CSc3nnnn3C)CS[C@@H]21 (some centres undefined) [Cefotetan] (20 µM) | 1.08 |
| N#CC(c1ccc(Cl)cc1)c1c(Cl)cc(-n2ncc(=O)[nH]c2=O)cc1Cl (centres undefined) [Diclazuril] (20 µM) | 0.778 (active) |
| CN(C)CCCN1c2ccccc2Sc2ccc(C(F)(F)F)cc21 [Triflupromazine hydrochloride] (20 µM) | 0.814 |
| CCC(=O)OCC(=O)[C@@]1(OC(=O)CC)[C@@H](C)C[C@H]2[C@@H]3CCC4=CC(=O)C=C[C@]4(C)[C@@]3(Cl)[C@@H](O)C[C@@]21C [Beclomethasone dipropionate] (20 µM) | 0.937 |
| O=C1CN(/N=C/c2ccc(-c3ccc([N+](=O)[O-])cc3)o2)C(=O)N1 [Dantrolene sodium salt] (20 µM) | 1.01 |
| CC(C)(C(=O)O)c1ccc(C(O)CCCN2CCC(C(O)(c3ccccc3)c3ccccc3)CC2)cc1 (centres undefined) [Fexofenadine hydrochloride] (20 µM) | 0.978 |
| C[C@H]1[C@@H](O)O[C@@H]2O[C@@]3(C)CC[C@H]4[C@H](C)CC[C@@H]1[C@@]24OO3 [Artenimol] (20 µM) | 1.01 |
| CC(C)(C)NC[C@H](O)COc1ccccc1C1CCCC1 [Penbutolol sulfate] (20 µM) | 1.11 |
| Cc1ccc(-c2ncc(Cl)cc2-c2ccc(S(C)(=O)=O)cc2)cn1 [Etoricoxib] (20 µM) | 1.1 |
| Clc1ccc(CO/N=C(\Cn2ccnc2)c2ccc(Cl)cc2Cl)c(Cl)c1 [Oxiconazole nitrate] (20 µM) | 0.351 (active) |
| NCc1ccc(S(N)(=O)=O)cc1 [Mafenide hydrochloride] (20 µM) | 0.773 |
| c1ccc(-c2ccc(C(c3ccccc3)n3ccnc3)cc2)cc1 (centres undefined) [Bifonazole] (20 µM) | 0.82 |
| OC[C@H]1O[C@@H](O[C@H]2[C@H](O)[C@@H](O)[C@H](O)O[C@@H]2CO)[C@H](O)[C@@H](O)[C@H]1O [Lactose] (50 µM) | 0.989 |
| CC(CNC1CCCCC1)OC(=O)c1ccccc1 (centres undefined) [Hexylcaine hydrochloride] (20 µM) | 1.01 |
| CN(C)CCc1c[nH]c2ccc(Cn3cncn3)cc12 [Rizatriptan benzoate] (20 µM) | 1.01 |
| CC[N+]1(CC)CCC(=C(c2ccccc2)c2ccccc2)C1C (centres undefined) [Prifinium Bromide] (20 µM) | 0.907 |
| COc1ccc(C(=O)c2ccc(C)cc2)c(O)c1 [Mexenone] (20 µM) | 1.03 |
| CC(C)NCC(O)COc1ccc(CCOCC2CC2)cc1 (centres undefined) [Betaxolol hydrochloride] (20 µM) | 1 |
| COc1cc(N)cn[n+]1-c1ccccc1 [Amezinium metilsulfate] (20 µM) | 1.06 |

| SMILES | fold change of Tryptamine concentration |
| --- | --- |
| C[C@H](NCc1ccc(OCc2cccc(F)c2)cc1)C(N)=O [Safinamide] (20 µM) | 0.99 |
| CC#C[C@]1(O)CC[C@H]2[C@@H]3CCC4=CC(=O)CCC4=C3[C@@H](c3ccc(N(C)C)cc3)C[C@@]21C [Mifepristone] (20 µM) | 0.975 |
| O=C1CCC(N2C(=O)c3ccccc3C2=O)C(=O)N1 (centres undefined) [Thalidomide] (20 µM) | 0.971 |
| CCCC(=O)Nc1ncnc2c1ncn2[C@@H]1O[C@@H]2COP(=O)(O)O[C@H]2[C@H]1OC(=O)CCC [Bucladesine sodium salt] (20 µM) | 0.984 |
| CCOC(=O)C1=C[C@@H](OC(CC)CC)[C@H](NC(C)=O)[C@@H](N)C1 [Oseltamivir phosphate] (20 µM) | 1.03 |
| Brc1c(NC2=NCCN2)ccc2nccnc12 [Brimonidine L-tartrate] (20 µM) | 0.885 |
| CC(C)(C)NC[C@H](O)COc1nsnc1N1CCOCC1 [Timolol maleate salt] (20 µM) | 0.991 |
| O=C(CCCN1CCC(O)(c2ccc(Cl)cc2)CC1)c1ccc(F)cc1 [Haloperidol] (20 µM) | 0.96 |
| OC[C@@H](O)[C@H](O)[C@@H](O)CO [Xylitol] (50 µM) | 1.06 |
| Cc1cnc(C(=O)NCCc2ccc(S(=O)(=O)NC(=O)NC3CCCCC3)cc2)cn1 [Glipizide] (20 µM) | 0.99 |
| Fc1ccc([C@@H]2CCNC[C@H]2COc2ccc3c(c2)OCO3)cc1 [Paroxetine hydrochloride] (20 µM) | 0.833 |
| Nc1nnc(-c2cccc(Cl)c2Cl)c(N)n1 [Lamotrigine] (20 µM) | 1.04 |
| Oc1c(Cl)cc(Cl)c(Cl)c1Cc1c(O)c(Cl)cc(Cl)c1Cl (20 µM) | 0.0717 (active) |
| Cc1c(Nc2ncccc2C(=O)O)cccc1C(F)(F)F [Flunixin meglumine] (20 µM) | 0.992 |
| COc1c(O)cc2c(c1O)[C@@H]1O[C@H](CO)[C@@H](O)[C@H](O)[C@H]1OC2=O [Bergenin] (20 µM) | 1.06 |
| Nc1c(CC(=O)O)cccc1C(=O)c1ccc(Br)cc1 [Bromfenac] (20 µM) | 1.08 |
| CNC[C@H](O)[C@@H](O)[C@H](O)[C@H](O)CO [Meglumine] (20 µM) | 1.02 |
| O=C(Nc1ccc([N+](=O)[O-])cc1Cl)c1cc(Cl)ccc1O [Niclosamide] (20 µM) | 0.887 |
| CN1CCN2c3ncccc3Cc3ccccc3C2C1 (centres undefined) [Mirtazapine] (20 µM) | 1.06 |
